Here are results for 24 molecules from PubChem BioAssay (NCATS).

Results filed as inconclusive are left out. Values without a mark were called inactive. Calls follow the shape of the dose curve; as a rule, active = well fitted activation curve with a large enough effect; inconclusive = small, poorly fitted or top-dose-only effect; inactive = no such curve, though single readings can be large or run the other way.

Chain of Cellular tumor antigen p53 (Homo sapiens) (P04637 whole entry, looked up): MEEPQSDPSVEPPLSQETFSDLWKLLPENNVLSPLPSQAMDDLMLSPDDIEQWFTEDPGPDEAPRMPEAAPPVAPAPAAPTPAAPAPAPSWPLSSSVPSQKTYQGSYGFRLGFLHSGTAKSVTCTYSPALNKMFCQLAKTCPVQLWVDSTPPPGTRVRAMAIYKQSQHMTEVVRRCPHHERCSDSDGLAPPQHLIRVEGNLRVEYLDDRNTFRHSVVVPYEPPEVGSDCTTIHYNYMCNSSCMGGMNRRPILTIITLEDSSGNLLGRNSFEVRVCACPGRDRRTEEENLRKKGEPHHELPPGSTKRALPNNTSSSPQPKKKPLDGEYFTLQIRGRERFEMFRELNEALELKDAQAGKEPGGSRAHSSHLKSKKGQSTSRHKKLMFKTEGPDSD

The experiment has as its target Cellular tumor antigen p53 (Homo sapiens) (UniProt P04637). Put plainly: Primary qHTS for small molecule compounds that upregulate eGFP-tagged delta133p53alpha (in N-terminal) cells. (AID 2060322).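 Also: series mostly up to about 56 µM; 0% = DMSO vehicle and 100% = reference activator; nearly all actives have a fitted effect of over 75% in size.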 The settings on record: NCI-H358 eGFP-delta133p53alpha fluorescence, 24 h; activation: stronger effect = higher value. The procedure, abridged: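 NCI-H358 cells pre-induced 24 h with 10 ng/ml doxycycline for eGFP-delta133p53alpha, plated dox-free and exposed 24 h at 37C to titrated compounds. Fixed, Hoechst-stained; gated GFP peak intensity by laser scanning cytometry, normalized to DMSO (0%) and 57.5 uM 5-azacytidine (100%).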
As to `COc1cc([C@H]2OC[C@@H]3[C@@H](c4ccc(O[C@@H]5O[C@H](CO)[C@@H](O)[C@H](O)[C@H]5O)c(OC)c4)OC[C@]23O)ccc1O`, the activation is 3.57%.
Take `COC(=O)c1[nH]c(=O)c2ccccc2c1-c1ccc[nH]1`: the activation was -11.6%.
`C[C@@H]1O[C@@H](O[C@H]2[C@H](O)[C@@H](O)[C@H](OC[C@H]3O[C@@H](OC(=O)[C@]45CCC(C)(C)C[C@H]4C4=CCC6[C@@]7(C)CC[C@H](O[C@@H]8OC[C@H](O)[C@H](O[C@@H]9O[C@H](CO)[C@@H](O)[C@H](O)[C@H]9O)[C@H]8O)[C@@](C)(CO)C7CC[C@@]6(C)[C@]4(C)CC5)[C@H](O)[C@@H](O)[C@@H]3O)O[C@@H]2CO)[C@H](O)[C@H](O)[C@H]1O` (some centres undefined): the activation is -10.7%.
For `CO[C@H]1C[C@@H]2CC[C@@H](C)[C@@](O)(O2)C(=O)C(=O)N2CCCC[C@H]2C(=O)O[C@H]([C@H](C)C[C@@H]2CC[C@H](n3cnnn3)[C@H](OC)C2)CC(=O)[C@H](C)/C=C(\C)[C@@H](O)[C@@H](OC)C(=O)[C@H](C)C[C@H](C)/C=C/C=C/C=C/1C`, the activation was 1%.
Regarding `COC(=O)C1=COC(OC2OC(CO)C(O)C(O)C2O)C2C(C)C(OC(=O)/C=C/c3ccc(O)cc3)C(O)C12` (centres undefined), the activation is -8.93%.
For the molecule `C[C@@H]1O[C@@H](O[C@H]2[C@H](O[C@H]3[C@H](O[C@H]4CC[C@@]5(C)C(CC[C@]6(C)C5CC=C5[C@@H]7CC(C)(C)C[C@@H](O)[C@]7(C)CC[C@]56C)C4(C)C)O[C@H](C(=O)O)[C@@H](O)[C@@H]3O)O[C@H](C(=O)O)[C@H](O)[C@@H]2O)[C@H](O)[C@H](O)[C@H]1O` (some centres undefined), the activation was -16.8%.
To `Cc1onc(C(=O)N2CCN(C(c3ccc(Cl)cc3)c3ccc(Cl)cc3)CC2)c1[N+](=O)[O-]` belongs 10.7%.
To `CC(=O)O[C@@H]1C2=C(O)C(=O)[C@](C)(OC(C)=O)C(=O)C2=CO[C@@]12O[C@@H](C)CC[C@H]2OC(C)=O` belongs -18.3%; to `COc1ccc(C(O)C(C)OC2OC(CO)C(O)C(O)C2O)cc1` (centres undefined), -7.63%.
As to `O=S(=O)(c1ccc(Cl)cc1)N1CCN(c2ccnc3cc(Cl)ccc23)CC1`, the activation was -12.5%.
With `CCC(C)C(=O)O[C@@H]1[C@@H](O)[C@@H](O[C@H]2O[C@H](CO)[C@@H](O)[C@H](O)[C@H]2O)O[C@H](CO)[C@H]1O` (some centres undefined), the activation is -2.29%.
For `O=C(O)Cc1cn(C2OCC(O)C(O)C2O[C@@H]2O[C@H](CO)[C@@H](O)[C@H](O)[C@H]2O)c2ccccc12` (some centres undefined) the value was 3.82%; for `CC(=O)OC1CC(C)C2(CCC3(CC(=O)OC3O)O2)C2(C)CCCC(C)(C)C12` (centres undefined), 22.3%.
For `COc1ccc(CCC(=O)O)c(O[C@@H]2O[C@H](CO)[C@@H](O)[C@H](O)[C@H]2O)c1` the value was -13.7%; for `O=C(O[C@H]1[C@@H]2C=CO[C@@H](O[C@@H]3O[C@H](CO)[C@@H](O)[C@H](O)[C@H]3O)[C@@H]2[C@@]2(CO)O[C@@H]12)c1ccc(O)cc1`, 4.58%; for `CC(=O)OCC1OC(O[C@H]2CC[C@@]3(C)C(CC[C@]4(C)C3CC=C3[C@@H]5CC(C)(C)CC[C@]5(C(=O)O)CC[C@]34C)[C@]2(C)CO)C(O)C(O)C1OC1OC(C)C(O)C(OC2OCC(O)C(O)C2O)C1O` (some centres undefined), -6.11%.
Regarding `COC(=O)C1C(c2ccc(O)cc2)C(C(=O)O)C1c1ccc(O)cc1` (centres undefined), the activation was -18.3%.
On to `COc1cc(O)cc(C)c1C(=O)O[C@H]1[C@@H](OC(C)=O)[C@H](n2ccc(=O)[nH]c2=O)O[C@@H]1CO`, for which the activation is -32.8%.
`C/C(=C/C=C\C=C\Cc1cnco1)[C@@H](O)C(C)(C)C(N)=O`: the activation was -11.5%.
For `CCCCC1CCN(CCCC(=O)c2ccccc2C)CC1` the value was 17%; for `C=CCC1=C[C@]2(OC)[C@H](C)[C@@H](c3ccc4c(c3)OCO4)O[C@]2(OC)CC1=O`, 1.53%; for `O=S(=O)(NC1CCNCC1)c1cc(S(=O)(=O)c2ccccc2)ccc1C(F)(F)F`, 5.25%.
As for `CCC(O)(C(=O)OCc1ccccc1NC(=O)CCC(=O)O)C(C)O` (centres undefined), the activation was 4.58%.
Regarding `C=C(C)[C@@H]1CC[C@]2(C(=O)O)CC[C@]3(C)C(CCC4[C@]5(C)C(CC[C@]43C)C(C)(C)[C@@H](O)[C@@H]5C(=O)O)C12` (some centres undefined), the activation was -18.3%.
